PubChem BioAssay
Activity calls are given as the source filed them. Unless noted, no rule for the calls is given here.

Experiments:
[1] = test system: Wnt5a (protein binding on small-molecule microarray); assay: Wnt5a binders on small-molecule microarray, primary screen, biophysical, 635/667 nm fluorescence (AID 1142); conditions: 635 nm fluorescence, higher = more signal;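 also: fluorescence read at 667 nm with signal to noise per printed feature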
[2] = cell viability in Huh7 cells, primary screen, cytotoxicity control for HCV replication inhibitor project, CellTiter-Glo luminescence, basal, 48 h (AID 1143); conditions: Huh7 HCV replicon, higher = more signal, called active from +8 up or from −8 down;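 also: Huh7 hepatoma cells carrying a hepatitis C replication reporter with no stimulus; test concentration not given here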
[3] = P. aeruginosa biofilm formation inhibitors, primary screen, PAO1 strain, BacTiter-Glo luminescence, LB-PBS (AID 1144); conditions: 12 h, higher = more signal
[4] = CREB reporter modulators without forskolin, primary screen, cell-based, PC12, CRE-LacZ reporter, unstimulated (AID 1145); conditions: no forskolin, luminescence, 4.5 h, higher = more signal, called active from +8 up or from −8 down
[5] = CREB reporter modulators under forskolin, primary screen, cell-based, PC12, CRE-LacZ reporter, forskolin-stimulated (AID 1146); conditions: luminescence, 4.5 h, higher = more signal, called active from +8 up or from −8 down;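 also: PC12 cells with 6xCRE LacZ reporter stimulated by forskolin 10 µM; beta-galactosidase reporter signal reflecting CREB driven transcription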
[6] = target: Streptavidin (Streptomyces avidinii) (UniProt P22629); assay: streptavidin binders on small-molecule microarray, primary screen, artefact control for SMM compound annotation, biophysical, 635/667 nm fluorescence (AID 1147); conditions: streptavidin binding, higher = more signal;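 also: signal reflects streptavidin binding to arrayed compounds as a control protein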
[7] = small-molecule binders of probe aInhba, primary screen, biochemical, small-molecule microarray, 635/667 nm fluorescence (AID 1148); conditions: higher = more signal;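 also: score merges 667nm spot fluorescence with signal-to-noise for antibody binding to printed compounds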
Torsin-1A (Homo sapiens) [8] = target: Torsin-1A (Homo sapiens) (UniProt O14656); assay: torsin A binders from cell lysate, primary screen, small-molecule microarray, wild-type, 635/667 nm (AID 1149); conditions: COS7 hTOR1A-WT lysate, 635 nm fluorescence, higher = more signal
Torsin-1A (Homo sapiens) [9] = target: Torsin-1A (Homo sapiens) (UniProt O14656); assay: small-molecule binders of mutant TOR1A in lysate, primary screen, cell lysate, small-molecule microarray, COS7 lysate, 635/667 nm fluorescence (AID 1150); conditions: COS7 hTOR1A mutant lysate, 635 nm fluorescence, higher = more signal;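 also: score pools 667 nm emission and signal to noise measuring lysate protein binding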
[10] = test system: Sonic hedgehog protein (Shh); assay: small-molecule binders of Shh protein, primary screen, biochemical, small-molecule microarray, 635/667 nm fluorescence (AID 1151); conditions: small-molecule microarray binding, 635 nm fluorescence; higher = more signal;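 also: Shh protein binding to compounds spotted on small-molecule microarray slides; score combines spot fluorescence intensity with signal-to-noise across triplicate slides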

Chain of Streptavidin (Streptomyces avidinii) (P22629 whole entry, looked up): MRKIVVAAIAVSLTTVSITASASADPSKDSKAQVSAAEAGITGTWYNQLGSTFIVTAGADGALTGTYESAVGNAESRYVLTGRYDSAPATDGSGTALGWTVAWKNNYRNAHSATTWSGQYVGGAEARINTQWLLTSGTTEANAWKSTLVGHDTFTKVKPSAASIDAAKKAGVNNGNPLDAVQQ
Chain of Torsin-1A (Homo sapiens) (O14656 whole entry, looked up): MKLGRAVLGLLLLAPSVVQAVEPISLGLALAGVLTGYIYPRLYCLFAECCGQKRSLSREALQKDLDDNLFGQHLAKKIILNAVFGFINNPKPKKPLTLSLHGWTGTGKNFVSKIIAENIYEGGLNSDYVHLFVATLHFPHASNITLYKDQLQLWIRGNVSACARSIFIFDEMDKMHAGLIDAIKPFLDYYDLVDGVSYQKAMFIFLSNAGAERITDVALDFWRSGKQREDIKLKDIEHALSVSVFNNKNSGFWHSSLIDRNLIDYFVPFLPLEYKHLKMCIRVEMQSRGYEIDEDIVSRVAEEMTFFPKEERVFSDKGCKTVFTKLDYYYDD

Q: What does the source list for [N-]=[N+]=NCc1ccccc1[C@H]1OC(c2ccc(OCCCO)cc2)=N[C@@]1(CCS(=O)(=O)c1ccccc1)C(=O)N1CCOCC1?
A: composite z-score [1]: 1.03; z-score [2]: -0.865 (inactive); z-score [3]: 0.164 (inactive); z-score [4]: 0.526 (inactive); z-score [5]: 0.363 (inactive); composite z-score [6]: 1.62; composite z-score [7]: 0.556; composite z-score (Torsin-1A (Homo sapiens) [8]): 1.7; composite z-score (Torsin-1A (Homo sapiens) [9]): 1.85; composite z-score [10]: -0.164

Q: Which composite z-score [1] does the source give for CC(C)c1ccc(NN2C(C(O)c3cccc(O)c3)C=CC3C(=O)N(c4ccccc4)C(=O)C32)cc1 (stereo not given) here?
A: 0.125

Q: What about the z-score [2] of the same compound?
A: -0.392 (inactive)

Q: And the z-score [3]?
A: -0.406 (inactive)

Q: And the z-score [4]?
A: 1.39 (inactive)

Q: And the z-score [5]?
A: 1.67 (inactive)

Q: And the composite z-score [6]?
A: 1.52

Q: And the composite z-score [7]?
A: 0.0236

Q: What about the composite z-score (Torsin-1A (Homo sapiens) [8]) of the same compound?
A: 0.77

Q: And the composite z-score (Torsin-1A (Homo sapiens) [9])?
A: 1.3

Q: And the composite z-score [10]?
A: 0.671

Q: What does the source list for [N-]=[N+]=NCc1ccccc1[C@@H]1OC(c2ccc(OCCCO)cc2)=N[C@]1(Cc1ccccc1)C(=O)N1CCCCC1?
A: composite z-score [1]: 0.663; z-score [2]: -3.77 (inactive); z-score [3]: -0.641 (inactive); z-score [4]: 1.56 (inactive); z-score [5]: -0.546 (inactive); composite z-score [6]: 0.466; composite z-score [7]: 0.288; composite z-score (Torsin-1A (Homo sapiens) [8]): -0.451; composite z-score (Torsin-1A (Homo sapiens) [9]): -0.271; composite z-score [10]: 0.0721

Q: Which results are given for O=C1[C@]2(CO)C=C(Br)[C@@H](C[C@@H]2c2ccccc2)[C@@]12CO2?
A: composite z-score [1]: -0.165; z-score [2]: -0.296 (inactive); z-score [3]: -0.547 (inactive); z-score [4]: 1.12 (inactive); z-score [5]: 3.94 (inactive); composite z-score [6]: 1.26; composite z-score [7]: -0.237; composite z-score (Torsin-1A (Homo sapiens) [8]): -0.619; composite z-score (Torsin-1A (Homo sapiens) [9]): 0.0294; composite z-score [10]: 0.344

Q: With O=C1C2C=CC(C(O)c3ccc(F)cc3)N(Nc3ccccc3)C2C(=O)N1c1ccccc1 (stereo not given) as the compound, how does the composite z-score [1] read?
A: 0.137

Q: And the z-score [2]?
A: 0.633 (inactive)

Q: What about the z-score [3] of the same compound?
A: -0.686 (inactive)

Q: What about the z-score [4] of the same compound?
A: -0.522 (inactive)

Q: What about the z-score [5] of the same compound?
A: -0.49 (inactive)

Q: And the composite z-score [6]?
A: 0.0517

Q: What about the composite z-score [7] of the same compound?
A: 0.212

Q: What about the composite z-score (Torsin-1A (Homo sapiens) [8]) of the same compound?
A: 0.171

Q: What about the composite z-score (Torsin-1A (Homo sapiens) [9]) of the same compound?
A: -0.27

Q: What about the composite z-score [10] of the same compound?
A: -0.61

Q: Which composite z-score [1] does the source give for C=C(COC)C(=O)CC[C@H](OC(C)=O)c1cccc(OCCO)c1 here?
A: 0.145

Q: What about the z-score [2] of the same compound?
A: -3.15 (inactive)

Q: What about the z-score [3] of the same compound?
A: 0.198 (inactive)

Q: And the z-score [4]?
A: 0.942 (inactive)

Q: What about the z-score [5] of the same compound?
A: 0.203 (inactive)

Q: And the composite z-score [6]?
A: -1.1

Q: And the composite z-score [7]?
A: -0.142

Q: And the composite z-score (Torsin-1A (Homo sapiens) [8])?
A: 0.315

Q: And the composite z-score (Torsin-1A (Homo sapiens) [9])?
A: 0.142

Q: What about the composite z-score [10] of the same compound?
A: 0.9

Q: Which results are given for CC(C)NC(=O)[C@@H]1c2ccccc2C(=O)N(Cc2ccccc2Cl)[C@H]1c1ccc(CO)cc1?
A: composite z-score [1]: -0.243; z-score [2]: -0.485 (inactive); z-score [3]: 0.471 (inactive); z-score [4]: 0.145 (inactive); z-score [5]: -0.47 (inactive); composite z-score [6]: -0.418; composite z-score [7]: -0.179; composite z-score (Torsin-1A (Homo sapiens) [8]): 0.267; composite z-score (Torsin-1A (Homo sapiens) [9]): 0.343; composite z-score [10]: 0.0599

Q: For C#CCN(C(/C=C/c1ccccc1)CO)C(C(=O)O)c1ccccc1 (stereo not given), which composite z-score [1] is on record?
A: 0.0265

Q: And the z-score [2]?
A: -3.59 (inactive)

Q: What about the z-score [3] of the same compound?
A: 1.13 (inactive)

Q: And the z-score [4]?
A: -0.0487 (inactive)

Q: And the z-score [5]?
A: -0.53 (inactive)

Q: And the composite z-score [6]?
A: 0.18

Q: And the composite z-score [7]?
A: 0.0391

Q: And the composite z-score (Torsin-1A (Homo sapiens) [8])?
A: -0.407

Q: And the composite z-score (Torsin-1A (Homo sapiens) [9])?
A: -0.959

Q: What about the composite z-score [10] of the same compound?
A: -0.514
